Measurements as given in PubChem BioAssay (Tox21).
Records with an inconclusive call do not appear. The source made the active and inactive calls. Unless noted, calls follow the shape of the dose curve; as a rule, active = well fitted curve in the direction sought with a large enough effect in the repeat runs; inconclusive = weak or mixed curves; inactive = no such curve, though single readings can be large; an effect the other way counts as inactive or inconclusive.

What was measured:
[1] = A CellTox Green Cytotoxicity Assay to monitor cytotoxicity in HepG2 cells - 8 hour (AID 1224890); also: nearly all actives have a fitted effect of over 45% in size; also: potency is read from the fitted curve at half-maximal effect
How it was run: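 Fluorescent DNA-binding dye, 600 HepG2 cells/well, 5 h preincubation then compound in DMSO; same plates read at 0–40 h, 37 C.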

[2] = qHTS assay to identify small molecule antagonists of the androgen receptor (AR) signaling pathway using the MDA cell line in the presence of 0.5 nM R1881 - cell viability counter screen (AID 1259242); also: nearly all actives have a fitted effect of over 45% in size
How it was run: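 Human breast carcinoma MDA-kb2 cells, cultured without CO2, receive compounds alongside 0.5 nM (final) R1881 agonist. After 16 hr at 37C, viability is taken as live-cell protease signal.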

[3] = target: Estrogen receptor (Homo sapiens) (UniProt P03372); assay: qHTS assay to identify small molecule antagonists of the estrogen receptor alpha (ER-alpha) signaling pathway using the BG1 cell line in the presence of 0.1 nM 17-beta-estradiol (AID 1259244); also: nearly all actives have a fitted effect of over 50% in size
How it was run: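 Seeding of stripped-serum-adapted VM7Luc4E2 cells, 24 h attachment, compound transfer, then 0.1 nM final 17beta-estradiol; after 22 h incubation, ONE-Glo reagent and luminescence reading.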

[4] = qHTS assay to identify small molecule HDAC inhibitors (AID 1259364); also: potency is read from the fitted curve at half-maximal effect;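 also: wild-type HCT-116 cells with endogenous class I/II HDAC activity; nearly all actives have a fitted effect of over 45% in size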
How it was run: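 After a 2 hr compound incubation (37C, 5% CO2), HCT-116 cells seeded at 1,500/well the day before received HDAC-Glo reagent; signal read as luminescence after 30 min at room temperature.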

[5] = qHTS assay to identify small molecule HDAC inhibitors - cell viability counter screen (AID 1259365); also: series mostly up to about 92 µM; nearly all actives have a fitted effect of over 50% in size
How it was run: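 Following a 2hr exposure of overnight-plated wild-type HCT-116 cells to DMSO-delivered compounds, CellTiter-Glo was added and luminescence recorded after 30min at room temperature.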

[6] = qHTS assay to identify small molecule agonists of the sonic hedgehog signaling (Shh) pathway - cell viability counter screen (AID 1259366); also: nearly all actives have a fitted effect of over 50% in size; also: potency is read from the fitted curve at half-maximal effect
How it was run: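 After a 4hr attachment at 37C, NIH/3T3 cells bearing an integrated Gli1-driven luciferase reporter were dosed with compounds. Treatment lasted 24hr, with the final hour including CellTiter-Fluor for a fluorescence viability measurement.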

[7] = qHTS assay to identify small molecule antagonists of the sonic hedgehog signaling (Shh) pathway - cell viability counter screen (AID 1259367); also: nearly all actives have a fitted effect of over 55% in size; also: potency is read from the fitted curve at half-maximal effect
How it was run: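 Viability was read by CellTiter-Fluor fluorescence in the same wells, reagent added 23 hr into compound treatment and incubated 1 hr at 37C. The 3T3 Gli1-Luc reporter cells (2,000/well) received conditioned medium after compound and ran 24 hr.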

[8] = qHTS assay to identify small molecule phospholipidosis (PLD) inducers (AID 1259344; active = well fitted curve in the direction sought with a large enough effect; an effect the other way counts as inactive or inconclusive)
How it was run: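 Phospholipid accumulation was scored by imaging: fixed, Hoechst-counterstained HepG2 cells stained with LipidTOX Red after 24 h compound exposure at 37 C. Read-outs were pit count and pit intensity per well or per cell, with amiodarone and DMSO controls.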

[9] = qHTS assay to identify small molecule antagonists of the estrogen receptor alpha (ER-alpha) signaling pathway using the BG1 cell line in the presence of 0.1 nM 17-beta-estradiol - cell viability counter screen (AID 1259241); also: nearly all actives have a fitted effect of over 40% in size; also: potency is read from the fitted curve at half-maximal effect
How it was run: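 Measures cytotoxicity alongside the ER-alpha antagonist readout: VM7Luc4E2 cells, charcoal-stripped serum, 0.1 nM 17beta-estradiol final, 22 hr compound incubation at 37C, CellTiter-Fluor fluorescence.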

[10] = target: Androgen receptor (Homo sapiens) (UniProt P10275); assay: qHTS assay to identify small molecule antagonists of the androgen receptor (AR) signaling pathway using the MDA cell line in the presence of 0.5 nM R1881 (AID 1259243); also: nearly all actives have a fitted effect of over 50% in size; also: potency is read from the fitted curve at half-maximal effect
How it was run: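 Cells: MDA-kb2 (MMTV-luc). Stimulus: 0.5 nM R1881. Time: 16 hr, 37C, no CO2. Detection: ONE-Glo luminescence after 30 min at RT.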

Measured: Potency

Chain of Androgen receptor (Homo sapiens) (P10275 whole entry, looked up): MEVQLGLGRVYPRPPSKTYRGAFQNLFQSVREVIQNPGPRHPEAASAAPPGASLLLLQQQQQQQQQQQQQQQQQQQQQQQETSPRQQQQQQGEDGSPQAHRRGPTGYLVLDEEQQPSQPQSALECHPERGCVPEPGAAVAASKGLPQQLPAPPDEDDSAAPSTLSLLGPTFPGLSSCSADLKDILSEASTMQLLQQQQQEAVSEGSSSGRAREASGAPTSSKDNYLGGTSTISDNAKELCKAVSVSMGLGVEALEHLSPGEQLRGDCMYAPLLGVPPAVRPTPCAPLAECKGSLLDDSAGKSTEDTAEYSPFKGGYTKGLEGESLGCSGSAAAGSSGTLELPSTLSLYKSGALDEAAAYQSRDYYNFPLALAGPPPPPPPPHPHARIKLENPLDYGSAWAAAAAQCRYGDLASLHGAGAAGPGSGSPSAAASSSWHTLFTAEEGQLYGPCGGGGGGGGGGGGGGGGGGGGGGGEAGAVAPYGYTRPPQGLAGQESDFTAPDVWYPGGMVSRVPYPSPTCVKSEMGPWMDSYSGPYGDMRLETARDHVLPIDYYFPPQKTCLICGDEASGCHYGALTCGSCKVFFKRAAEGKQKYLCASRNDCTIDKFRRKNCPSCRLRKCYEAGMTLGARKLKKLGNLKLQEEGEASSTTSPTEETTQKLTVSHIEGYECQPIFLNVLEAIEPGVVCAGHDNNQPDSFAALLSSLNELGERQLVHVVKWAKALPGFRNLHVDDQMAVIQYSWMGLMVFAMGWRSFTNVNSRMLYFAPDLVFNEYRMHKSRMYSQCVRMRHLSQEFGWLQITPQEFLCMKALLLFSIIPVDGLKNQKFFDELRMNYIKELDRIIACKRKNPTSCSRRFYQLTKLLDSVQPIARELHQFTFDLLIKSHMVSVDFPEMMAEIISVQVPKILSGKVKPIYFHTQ
Chain of Estrogen receptor (Homo sapiens) (P03372 whole entry, looked up): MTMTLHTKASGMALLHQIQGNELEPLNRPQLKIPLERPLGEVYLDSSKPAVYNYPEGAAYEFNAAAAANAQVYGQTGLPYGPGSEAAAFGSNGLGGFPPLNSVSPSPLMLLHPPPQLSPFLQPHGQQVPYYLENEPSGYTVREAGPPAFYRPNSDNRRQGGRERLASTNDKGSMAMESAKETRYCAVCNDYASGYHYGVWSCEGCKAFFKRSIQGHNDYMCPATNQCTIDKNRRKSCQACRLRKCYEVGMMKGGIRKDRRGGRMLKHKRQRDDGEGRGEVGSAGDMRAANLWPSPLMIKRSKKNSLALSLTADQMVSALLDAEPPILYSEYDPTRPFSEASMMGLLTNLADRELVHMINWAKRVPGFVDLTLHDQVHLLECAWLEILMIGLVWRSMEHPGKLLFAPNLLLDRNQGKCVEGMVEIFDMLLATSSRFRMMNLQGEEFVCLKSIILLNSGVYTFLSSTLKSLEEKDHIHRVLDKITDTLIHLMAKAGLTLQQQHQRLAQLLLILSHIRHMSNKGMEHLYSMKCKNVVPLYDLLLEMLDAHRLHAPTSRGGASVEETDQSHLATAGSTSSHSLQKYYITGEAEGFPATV

Nc1cccc2c(=O)[nH][nH]c(=O)c12
not listed: [8] | [9] | [10]
inactive: all other assays above

CC1(COc2ccc(CC3SC(=O)NC3=O)cc2)CCCCC1 (centres undefined)
not listed: [9] | [10]
inactive: all other assays above

CC(C(=O)O)c1ccc(/C=C2\CCCCC2=O)cc1 (centres undefined)
inactive: [1] | [9] | [8] | [5] | [6] | [7]

COc1ccc(/C=C/S(=O)(=O)NC(=O)c2ccc(C)cc2Cl)cc1
inactive: [1] | [9] | [4] | [5] | [6]

O=C1c2ccccc2C(=O)C1c1ccc2cc(S(=O)(=O)O)cc(S(=O)(=O)O)c2n1
active: [9] 58.9 µM | [4] 0.589 µM | [6] 29.5 µM | [7] 29.5 µM
inactive: [1] | [3] | [5]

O=C(c1ccco1)N1CCNCC1
not listed: [8] | [9]
inactive: all other assays above

Cc1ccc2ccccc2c1[N+](=O)[O-]
inactive: [1] | [9] | [3] | [4] | [5] | [6]

Sc1nc(S)nc(S)n1
inactive: [1] | [9] | [4] | [5] | [6] | [7]

O=C(O)CNc1ccccc1
inactive: [1] | [9] | [4] | [5] | [6] | [7]

CCCCC(CC)COCCC#N (centres undefined)
inactive: [1] | [9] | [4] | [5] | [6] | [7]

O=C1C=CCCC1
not listed: [2] | [8] | [10]
inactive: all other assays above

C=CC(=O)OCCCCCCCCCC
inactive: [1] | [9] | [4] | [6] | [7]

CCOC(OCC)OCC
inactive: [1] | [9] | [3] | [4] | [6]

CCn1nc(Cc2ccccc2)cc1C1CCN(C[C@H]2C[C@H](N(C)[C@@H](C(=O)O)C(C)C)C[C@@H]2c2cccc(F)c2)CC1
inactive: [1] | [9] | [4] | [5]

CCCCOC(=O)CC#N
inactive: [1] | [9] | [3] | [4] | [5] | [6]

Nc1ccccc1Nc1ccccc1
inactive: [1] | [9] | [4] | [5]
active: [6] 68.8 µM | [7] 54.6 µM

C=C[Si]1(C)O[Si](C)(C=C)O[Si](C)(C=C)O[Si](C)(C=C)O1 (centres undefined)
inactive: [1] | [9] | [4] | [6]

CCC(C)C1N=C(C)C(C)S1 (centres undefined)
inactive: [1] | [9] | [4] | [5] | [6] | [7]

O=C(Cl)c1ccc(F)c(Cl)c1
not listed: [2] | [8] | [10]
inactive: all other assays above

CCC(=O)O[C@@H]1C[C@H]2CC[C@]1(C)C2(C)C
inactive: [1] | [9] | [4] | [5] | [6] | [7]

CCOc1cc(OCC)c(C(C)=O)cc1OCC
active: [10] 26.8 µM | [6] 10.7 µM | [7] 8.48 µM
not listed: [8] | [9]
inactive: all other assays above

NC(=O)c1ccccc1C(N)=O
active: [1] 49.2 µM
not listed: [8] | [9]
inactive: all other assays above

CCCCCCCCCC(C)C=O (centres undefined)
inactive: [2] | [4] | [5] | [6] | [7]
active: [1] 24.5 µM

CC/C=C\CCO
inactive: [1] | [2] | [4] | [5] | [6] | [7]

Cc1ccc(NC(=O)c2ccc(CN3CCN(C)CC3)cc2)cc1Nc1nccc(-c2cccnc2)n1
inactive: [1] | [2] | [4] | [5]

CCCCCCCCS
inactive: [1] | [2] | [3] | [4] | [6] | [7]

CC(=O)OCC(=O)[C@@]1(O)CC[C@H]2[C@@H]3CCC4=CC(=O)C=C[C@]4(C)[C@@]3(F)[C@@H](O)C[C@@]21C
not listed: [3] | [9] | [10]
inactive: all other assays above

C[Si](C)(C)O[Si](C)(C)O[Si](C)(C)C
inactive: [1] | [2] | [4] | [5] | [6] | [7]

CCc1c(C)[nH]c2c1C(=O)C(CN1CCOCC1)CC2 (centres undefined)
not listed: [3] | [9] | [10]
inactive: all other assays above
